Source: PubChem BioAssay
An excerpt weighted towards active compounds, which were near 2.6% of everything screened.
TLR4-MyD88 BLA – inhibitors of human TLR4-MyD88 binding. O00206+Q99836. HeLa CL3-4 TLR4/MyD88 BLA complementation, FRET ratio. inhibition, % at 8.4 µM. 200,000 compounds, 0.18% hits. AID 861; in the data active = inhibition above about 25%
TLR9-MyD88 inh – inhibitors of human TLR9-MyD88 binding; 340,000 compounds, 0.21% hits; inhibition, % at 4.98 µM; CHO BLA complementation TLR9-MyD88, CCF4 FRET ratio; Q9NR96+Q99836;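 active = inhibition above the mean over all tested compounds plus 3 SD, cut at about 21% in these data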
ABHD5 PLIN5 PPI – blocks binding of human ABHD5 to perilipin-5; Q00G26+Q8WTS1; Split G. princeps luciferase complementation, luminescence, 4 h; inhibition, % at 4 µM; 360,000 compounds, 0.78% hits;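 active = inhibition above the mean inhibition across every tested compound plus 3 SD, cut at about 22% in these data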
Exocytosis inh – lytic granule exocytosis inhibition. TALL-104 LAMP-1 surface exposure, flow cytometry; cells stimulated with thapsigargin and PMA. inhibition, % at 10 µM. 360,000 compounds, 0.66% hits. AID 651702;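 active = inhibition above about 55%, limit read from the data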
NOD2 RIPK2 PPI – inhibitors of human NOD2-RIPK2 interaction; O43353; CHO BLA complementation NOD2-RIPK2, CCF4 ratio; inhibition, % at 4.98 µM; 360,000 compounds, 0.38% hits; AID 624267; in the data active = inhibition above about 21%
PRMT1 FP inh – inhibitors of human PRMT1; Q99873; AID 652257; 370,000 compounds, 1.3% hits; inhibition, % at 2.79 µM; recombinant PRMT1, activity-based probe fluorescence polarization;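 active = inhibition above about 21% made by adding two undisclosed values, limit read from the data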
Target sequence (Q99873 whole entry, looked up): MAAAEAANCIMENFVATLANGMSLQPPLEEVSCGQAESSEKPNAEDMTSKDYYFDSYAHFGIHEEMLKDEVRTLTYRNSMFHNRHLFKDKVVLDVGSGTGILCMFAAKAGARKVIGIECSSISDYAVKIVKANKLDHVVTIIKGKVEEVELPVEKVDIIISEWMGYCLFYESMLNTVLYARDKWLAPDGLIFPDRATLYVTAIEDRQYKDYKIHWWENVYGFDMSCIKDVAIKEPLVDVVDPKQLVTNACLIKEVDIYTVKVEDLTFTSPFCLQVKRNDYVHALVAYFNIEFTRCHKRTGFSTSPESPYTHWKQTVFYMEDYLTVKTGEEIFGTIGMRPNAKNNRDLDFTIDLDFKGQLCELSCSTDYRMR
PRMT1 confirm – confirmation of human PRMT1 inhibitors | 3,300 compounds, 42% hits | shares compounds with PRMT1 FP inh | inhibition, % at 2.79 µM | recombinant His-PRMT1, activity-based probe fluorescence polarization;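 active = mean inhibition across replicates above the hit cutoff derived for the earlier primary screen, cut at about 22% in these data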
Of the large screens only hits and unclear results are named; the others gave an inactive call (follow-up assays come after a bar, where shown).

COc1ccc(NC(=O)C(c2ccccc2F)n2c(=O)c(-c3ccco3)nc3ccccc32)cc1 (stereo not given)	none (no result: TLR4-MyD88 BLA, TLR9-MyD88 inh)
CCOc1ccccc1N1CSC2=C(C#N)C(c3c(OC)ccc4ccccc34)CC(=O)N2C1 (stereo not given)	PRMT1 FP inh 49 | PRMT1 confirm 70
Cc1cc(C)nc(SCCN2CCCCC2)n1	PRMT1 FP inh 26 (no result: TLR4-MyD88 BLA) | PRMT1 confirm inactive
Cc1nc(C(F)(F)F)ccc1C(=O)N1CCC1(C)C(=O)NS(=O)(=O)c1cccc(C#N)c1 (stereo not given)	none (no result: TLR4-MyD88 BLA, TLR9-MyD88 inh)
N#CC1=C(N)S[C@@H](C(=O)c2ccc(F)cc2)[C@@H]1c1cccs1	PRMT1 FP inh 35 | PRMT1 confirm inactive
CSc1ccccc1OCc1cc(C(=O)N(C)Cc2ccc(C)o2)no1	PRMT1 FP inh 25.2 (no result: TLR4-MyD88 BLA) | PRMT1 confirm 27.5
CCOC(=O)C1=C(C)N=c2s/c(=C\c3ccc(C(=O)O)cc3)c(=O)n2C1c1ccc(OC)cc1OC (stereo not given)	none (no result: TLR4-MyD88 BLA)
O=[N+]([O-])c1cccc(COc2ccc(CO)cc2)c1	none (no result: TLR4-MyD88 BLA, TLR9-MyD88 inh, ABHD5 PLIN5 PPI, Exocytosis inh, NOD2 RIPK2 PPI)
CCOC(=O)N1C(=O)C[C@](Sc2ccc(OC)cc2)(C(=O)N(C)C)[C@H]1c1ccc(OC)cc1	PRMT1 FP inh 45.8 (no result: TLR4-MyD88 BLA, TLR9-MyD88 inh, ABHD5 PLIN5 PPI, Exocytosis inh, NOD2 RIPK2 PPI) | PRMT1 confirm 36.5
COC(=O)[C@]12C[C@H](CC(=O)NCc3ccc(OC)c(OC)c3)C(=O)N(Cc3ccc4c(c3)OCO4)C1=C[C@H](COCc1ccccc1)O[C@@H]2C	none (no result: TLR4-MyD88 BLA, TLR9-MyD88 inh, ABHD5 PLIN5 PPI, Exocytosis inh, NOD2 RIPK2 PPI)
CC(C)c1ccc(CCNC(=O)CSC(=S)N2CCCC2)cc1	PRMT1 FP inh 31.6 (no result: TLR4-MyD88 BLA) | PRMT1 confirm inactive
Cc1cc(NC(=O)/C=C\C(=O)O)c([N+](=O)[O-])cc1C	PRMT1 FP inh 47 (no result: TLR4-MyD88 BLA) | PRMT1 confirm inactive
O=C(N=Nc1c(O)[nH]c2c(Cl)cc(Cl)cc12)c1ccccc1O	none (no result: TLR4-MyD88 BLA, TLR9-MyD88 inh, ABHD5 PLIN5 PPI, Exocytosis inh, NOD2 RIPK2 PPI)
COc1ccc(C2CC(=O)N3CN(c4ccc(C)c(Cl)c4)CSC3=C2C#N)cc1OC (stereo not given)	PRMT1 FP inh 41 | PRMT1 confirm 25
CCOc1cc(C(=O)Nc2ccncc2)cc(OCC)c1OCC	none
CN1CCN(C(=O)CCN2C(=O)/C(=C\c3ccccc3F)SC2=S)CC1	PRMT1 FP inh 28 (no result: TLR4-MyD88 BLA) | PRMT1 confirm inactive
COc1ccc(C(=S)N2CCN(C)CC2)cc1Br	none
CC(=O)Nc1ccc(SCC(=O)c2cc(C)n(-c3ccccc3F)c2C)cc1	PRMT1 FP inh 28 | PRMT1 confirm 30
Cc1cc2ccccc2cc1CN1CCOCC1	none
Cc1ccc(/C=N/n2cc(-c3ccccc3)[nH]c2=S)s1	PRMT1 FP inh 28 | PRMT1 confirm inactive
O=C(O)C1CSC(c2ccncc2)N1 (stereo not given)	none (no result: PRMT1 FP inh)
Cc1cc(/C=N/NC(N)=S)c(C)n1-c1ccc(Br)cc1	none
S=c1[nH]c(-c2ccccc2)cn1/N=C/c1cccc2ccccc12	none
COc1cc(CNc2ncnc3c2ncn3[C@H]2CN(Cc3ccc(Cl)cc3)C[C@@H](CO)O2)cc(OC)c1OC	none (no result: TLR4-MyD88 BLA, TLR9-MyD88 inh)
CCCCNc1c(-c2ccc(OC)c(SC3CCCCC3)c2)nc2cc(C)ccn12	none (no result: TLR4-MyD88 BLA)
COc1cc(NC(=O)CN2C(=O)CN(C)C2=O)c(C)cc1[N+](=O)[O-]	none
COc1cc(/C=C/C(=O)O)cc(S(=O)(=O)NCc2ccco2)c1OC	none
CC1=NN2C(=N)/C(=C\c3ccc(SCc4ccccc4)o3)C(=O)N=C2S1	none
COc1ccc(C2NC(=S)N3C(c4ccc(OC)cc4)NC(=S)N23)cc1 (stereo not given)	PRMT1 FP inh 46 | PRMT1 confirm inactive
N[C@H]1CC[C@@H]2SC[C@@H](C(=O)O)N2C1=O	none (no result: TLR4-MyD88 BLA, TLR9-MyD88 inh, ABHD5 PLIN5 PPI, Exocytosis inh, NOD2 RIPK2 PPI)
CC(C)Oc1ccc(Br)cc1/C=N\NC(N)=S	PRMT1 FP inh 39 | PRMT1 confirm inactive
